Data on nine compounds can be found in ChEMBL document CHEMBL3988442, “University of Dundee, Small-Polar-MMV Screening Library” (2021).

Each structure is given as a SMILES string. For part of these data: Potency and affinity values are given separately.

Holding throughout (set-up): scale not given: direction of the effect not stated beside the values
Assay [1] has as its target Protein translocase subunit SecA (Escherichia coli (strain K12)) (UniProt P10408). Put plainly: Assay to Identify E. coli SecA ATPase Inhibitors. It is filed as functional. The settings on record: 30 µM.
Assay [2] has as its target T1, Ubiquitin-activating enzyme e1, putative (Leishmania donovani (strain BPK282A1)) (UniProt E9BSI1).
T1 sequence (whole entry): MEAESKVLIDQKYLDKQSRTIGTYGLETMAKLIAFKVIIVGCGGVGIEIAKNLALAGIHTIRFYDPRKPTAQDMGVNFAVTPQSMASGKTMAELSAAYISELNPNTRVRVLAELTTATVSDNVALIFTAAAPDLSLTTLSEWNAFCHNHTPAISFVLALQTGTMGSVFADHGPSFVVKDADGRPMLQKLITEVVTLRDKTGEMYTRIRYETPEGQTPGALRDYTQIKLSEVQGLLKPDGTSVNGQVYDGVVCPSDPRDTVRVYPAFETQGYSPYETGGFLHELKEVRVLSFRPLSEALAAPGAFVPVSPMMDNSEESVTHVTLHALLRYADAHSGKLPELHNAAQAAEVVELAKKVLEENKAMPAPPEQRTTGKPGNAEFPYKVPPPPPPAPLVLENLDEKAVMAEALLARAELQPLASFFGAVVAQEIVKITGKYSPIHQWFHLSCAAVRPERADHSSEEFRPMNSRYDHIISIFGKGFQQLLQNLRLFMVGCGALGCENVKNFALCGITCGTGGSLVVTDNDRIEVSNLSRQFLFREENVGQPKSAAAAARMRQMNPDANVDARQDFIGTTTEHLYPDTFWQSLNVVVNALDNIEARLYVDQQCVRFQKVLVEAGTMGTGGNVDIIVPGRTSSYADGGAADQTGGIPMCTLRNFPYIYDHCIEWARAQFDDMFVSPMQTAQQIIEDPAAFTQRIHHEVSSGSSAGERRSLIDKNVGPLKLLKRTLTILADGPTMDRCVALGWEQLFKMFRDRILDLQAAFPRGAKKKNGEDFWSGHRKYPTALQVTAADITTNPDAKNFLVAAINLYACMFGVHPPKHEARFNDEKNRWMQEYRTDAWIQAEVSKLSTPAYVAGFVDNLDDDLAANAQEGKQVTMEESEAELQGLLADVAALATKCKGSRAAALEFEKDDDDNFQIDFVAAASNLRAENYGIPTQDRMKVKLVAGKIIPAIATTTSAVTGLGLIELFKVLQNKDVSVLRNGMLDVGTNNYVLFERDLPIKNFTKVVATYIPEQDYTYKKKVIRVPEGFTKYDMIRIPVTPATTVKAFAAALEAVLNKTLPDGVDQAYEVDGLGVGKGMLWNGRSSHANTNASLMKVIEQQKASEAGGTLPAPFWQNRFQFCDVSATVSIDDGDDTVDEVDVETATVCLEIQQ
Put plainly: Leishmania donovani Ubiquitin Activating Enzyme (LdE1). It is filed as functional. The settings on record: 30 µM.

The target of assay [3] is AMP-activated protein kinase, AMPK (Homo sapiens) (UniProt P54646+O43741+P54619+Q9UGJ0+Q9Y478+Q13131+Q9UGI9). Briefly: AMP-dependent Kinase enzyme assay. An in vitro enzyme assay that detects ADP turnover that is directly proportional to AMPK activity. This uses naive AMPK that is activated during the assay with MK-8722. The class given is functional. Particulars: 30 µM.

The target in assay [4] is Sialic acid-binding Ig-like lectin 9 (Homo sapiens) (UniProt Q9Y336). Briefly: Hs-Siglec9 ALPHAscreen SOP 20170721. The settings on record: 10 µM. On the technique in general: Bead proximity is the source of the signal in Alpha formats.
The subject of another assay is Trypanosoma cruzi. Briefly: Trypanosoma cruzi phosphomannomutase and mannose-1-phosphate guanylyltransferase assay. The class given is functional. Particulars: 10 µM.
Assay [5] concerns the target T2, Arginase-2, mitochondrial (Homo sapiens) (UniProt P78540).
T2 sequence (whole entry): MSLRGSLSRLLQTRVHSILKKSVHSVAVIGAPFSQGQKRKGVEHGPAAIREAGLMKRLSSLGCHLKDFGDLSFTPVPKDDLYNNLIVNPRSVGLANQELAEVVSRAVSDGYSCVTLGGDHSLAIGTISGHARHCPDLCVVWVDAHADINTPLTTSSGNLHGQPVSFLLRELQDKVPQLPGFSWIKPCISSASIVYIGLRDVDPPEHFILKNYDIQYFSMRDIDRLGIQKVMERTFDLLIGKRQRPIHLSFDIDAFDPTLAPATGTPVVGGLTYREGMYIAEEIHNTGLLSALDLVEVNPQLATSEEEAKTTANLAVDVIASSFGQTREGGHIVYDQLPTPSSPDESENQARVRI
Put plainly: in vitro enzyme assay to detect the production of urea directly proportional to the activity of Arginase II. Further: in the data most compounds retested in dose-response had high values. It is filed as functional. The settings on record: 33.3 µM.

Assay [6] deals with T3, Proteasome subunit beta (Trypanosoma cruzi) (UniProt O96673).
T3 sequence (whole entry): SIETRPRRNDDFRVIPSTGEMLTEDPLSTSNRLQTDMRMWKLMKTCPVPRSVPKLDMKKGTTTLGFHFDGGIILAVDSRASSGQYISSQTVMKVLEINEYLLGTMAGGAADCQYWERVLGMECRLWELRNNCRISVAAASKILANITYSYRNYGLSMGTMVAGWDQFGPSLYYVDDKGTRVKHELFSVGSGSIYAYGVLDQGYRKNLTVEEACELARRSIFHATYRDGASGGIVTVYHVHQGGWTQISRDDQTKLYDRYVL
Put plainly: Trypanosoma cruzi proteasome chymotrypsin-like activity (TcProtChymo) assay. Further: in the data most compounds retested in dose-response had high values. It is filed as functional. The settings on record: 9.37 µM.

The species entered for another assay is Homo sapiens. Put plainly: To identify inhibition of the IFN signalling (Jak-Stat) pathway via expression of an eGFP reporter gene under the control of an IFN-stimulated response element (ISRE) containing MxA promoter. The class given is functional. Particulars: 30 µM. On the technique in general: In a reporter assay the amount or activity of a reporter protein is the signal.

Assay [7] concerns the target T4, Tyrosyl-tRNA synthetase, putative (Trypanosoma cruzi (strain CL Brener)) (UniProt Q4DSP6).
T4 sequence (whole entry): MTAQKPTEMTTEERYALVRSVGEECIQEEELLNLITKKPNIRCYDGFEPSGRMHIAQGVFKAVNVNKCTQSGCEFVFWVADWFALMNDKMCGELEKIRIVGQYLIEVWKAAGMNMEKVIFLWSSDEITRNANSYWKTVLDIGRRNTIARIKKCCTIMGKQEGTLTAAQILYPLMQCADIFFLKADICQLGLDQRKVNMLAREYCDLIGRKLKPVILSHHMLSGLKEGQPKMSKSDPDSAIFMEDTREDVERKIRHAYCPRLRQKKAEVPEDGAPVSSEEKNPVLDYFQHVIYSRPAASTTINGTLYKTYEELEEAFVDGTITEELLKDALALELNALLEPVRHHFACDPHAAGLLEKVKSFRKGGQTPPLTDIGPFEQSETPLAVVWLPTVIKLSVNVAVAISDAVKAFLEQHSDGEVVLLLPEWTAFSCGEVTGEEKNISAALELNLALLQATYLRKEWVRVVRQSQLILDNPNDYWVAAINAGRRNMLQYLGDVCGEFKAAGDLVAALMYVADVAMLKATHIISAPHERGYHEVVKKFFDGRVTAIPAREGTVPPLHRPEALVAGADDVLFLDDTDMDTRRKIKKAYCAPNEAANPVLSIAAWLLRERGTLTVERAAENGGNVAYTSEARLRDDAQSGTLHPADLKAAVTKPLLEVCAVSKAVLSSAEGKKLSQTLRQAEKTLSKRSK
Briefly: Trypanosoma cruzi tyrosyl tRNA synthetase (TcYRS) _High Tyrosine SOP. Further: in the data most compounds retested in dose-response had high values. The class given is functional. Particulars: 30 µM.

The target in assay [8] is T4, Tyrosyl-tRNA synthetase, putative (Trypanosoma cruzi (strain CL Brener)). Put plainly: Trypanosoma cruzi tyrosyl tRNA synthetase (TcYRS) SOP. The class given is functional. The settings on record: 30 µM.
For assay [9], the target named is Chromo domain-containing protein 1 (Saccharomyces cerevisiae (strain ATCC 204508 / S288c) (Baker's yeast)) (UniProt P32657). Briefly: ScCHD-1 Enzyme Inhibition Assay. Further: in the data most compounds retested in dose-response had high values. It is filed as functional. Particulars: 30 µM.
Chromo domain-containing protein 1 (Saccharomyces cerevisiae (strain ATCC 204508 / S288c) (Baker's yeast)), sequence (P32657 whole entry, the tested form may be a part): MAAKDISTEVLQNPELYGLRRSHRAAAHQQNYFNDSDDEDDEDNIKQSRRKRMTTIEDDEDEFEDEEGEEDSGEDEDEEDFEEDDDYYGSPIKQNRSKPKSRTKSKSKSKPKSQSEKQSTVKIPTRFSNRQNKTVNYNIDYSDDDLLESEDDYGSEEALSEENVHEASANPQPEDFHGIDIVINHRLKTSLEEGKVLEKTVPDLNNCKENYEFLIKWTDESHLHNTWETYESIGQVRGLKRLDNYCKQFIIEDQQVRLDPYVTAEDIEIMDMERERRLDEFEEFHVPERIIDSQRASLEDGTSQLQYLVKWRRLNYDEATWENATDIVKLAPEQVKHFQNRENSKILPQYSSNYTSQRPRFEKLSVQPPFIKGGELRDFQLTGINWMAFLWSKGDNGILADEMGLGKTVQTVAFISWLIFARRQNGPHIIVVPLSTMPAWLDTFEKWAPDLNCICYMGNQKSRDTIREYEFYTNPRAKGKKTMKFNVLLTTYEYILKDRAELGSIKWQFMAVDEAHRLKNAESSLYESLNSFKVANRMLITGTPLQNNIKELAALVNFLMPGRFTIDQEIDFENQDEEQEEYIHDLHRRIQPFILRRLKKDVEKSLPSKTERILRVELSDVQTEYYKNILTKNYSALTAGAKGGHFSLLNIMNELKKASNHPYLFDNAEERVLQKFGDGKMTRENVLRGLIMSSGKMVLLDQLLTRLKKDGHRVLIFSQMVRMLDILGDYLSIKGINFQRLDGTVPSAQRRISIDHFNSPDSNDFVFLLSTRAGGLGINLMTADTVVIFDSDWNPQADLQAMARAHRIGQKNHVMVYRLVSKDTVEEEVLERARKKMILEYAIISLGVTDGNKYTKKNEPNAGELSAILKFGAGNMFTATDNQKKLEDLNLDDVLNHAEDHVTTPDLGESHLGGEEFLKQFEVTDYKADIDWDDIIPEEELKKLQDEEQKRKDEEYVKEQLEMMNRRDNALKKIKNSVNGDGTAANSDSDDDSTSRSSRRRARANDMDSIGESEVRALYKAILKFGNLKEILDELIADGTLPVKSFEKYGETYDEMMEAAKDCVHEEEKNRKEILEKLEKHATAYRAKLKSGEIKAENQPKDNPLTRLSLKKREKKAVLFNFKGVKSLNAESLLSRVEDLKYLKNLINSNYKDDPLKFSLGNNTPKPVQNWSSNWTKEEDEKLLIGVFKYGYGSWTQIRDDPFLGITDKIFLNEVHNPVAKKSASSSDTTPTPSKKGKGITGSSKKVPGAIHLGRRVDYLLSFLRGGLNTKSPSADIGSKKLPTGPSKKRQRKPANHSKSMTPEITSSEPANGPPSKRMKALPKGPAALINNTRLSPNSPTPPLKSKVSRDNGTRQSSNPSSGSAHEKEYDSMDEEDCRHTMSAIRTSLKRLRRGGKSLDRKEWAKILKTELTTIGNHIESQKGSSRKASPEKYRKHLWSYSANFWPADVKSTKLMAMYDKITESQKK

Sialic acid-binding Ig-like lectin 9 (Homo sapiens), sequence (Q9Y336 whole entry): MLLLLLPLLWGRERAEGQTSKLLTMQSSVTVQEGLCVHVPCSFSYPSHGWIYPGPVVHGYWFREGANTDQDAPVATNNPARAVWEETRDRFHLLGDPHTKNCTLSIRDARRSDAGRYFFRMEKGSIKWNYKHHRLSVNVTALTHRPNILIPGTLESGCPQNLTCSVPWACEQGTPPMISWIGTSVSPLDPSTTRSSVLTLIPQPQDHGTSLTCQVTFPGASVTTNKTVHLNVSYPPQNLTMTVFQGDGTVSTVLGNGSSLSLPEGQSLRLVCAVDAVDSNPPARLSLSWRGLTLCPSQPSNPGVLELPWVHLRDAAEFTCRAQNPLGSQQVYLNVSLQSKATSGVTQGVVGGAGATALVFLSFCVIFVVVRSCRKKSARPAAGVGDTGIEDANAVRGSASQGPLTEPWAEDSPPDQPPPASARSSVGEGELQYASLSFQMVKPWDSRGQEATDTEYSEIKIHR
Protein translocase subunit SecA (Escherichia coli (strain K12)), sequence (P10408 whole entry): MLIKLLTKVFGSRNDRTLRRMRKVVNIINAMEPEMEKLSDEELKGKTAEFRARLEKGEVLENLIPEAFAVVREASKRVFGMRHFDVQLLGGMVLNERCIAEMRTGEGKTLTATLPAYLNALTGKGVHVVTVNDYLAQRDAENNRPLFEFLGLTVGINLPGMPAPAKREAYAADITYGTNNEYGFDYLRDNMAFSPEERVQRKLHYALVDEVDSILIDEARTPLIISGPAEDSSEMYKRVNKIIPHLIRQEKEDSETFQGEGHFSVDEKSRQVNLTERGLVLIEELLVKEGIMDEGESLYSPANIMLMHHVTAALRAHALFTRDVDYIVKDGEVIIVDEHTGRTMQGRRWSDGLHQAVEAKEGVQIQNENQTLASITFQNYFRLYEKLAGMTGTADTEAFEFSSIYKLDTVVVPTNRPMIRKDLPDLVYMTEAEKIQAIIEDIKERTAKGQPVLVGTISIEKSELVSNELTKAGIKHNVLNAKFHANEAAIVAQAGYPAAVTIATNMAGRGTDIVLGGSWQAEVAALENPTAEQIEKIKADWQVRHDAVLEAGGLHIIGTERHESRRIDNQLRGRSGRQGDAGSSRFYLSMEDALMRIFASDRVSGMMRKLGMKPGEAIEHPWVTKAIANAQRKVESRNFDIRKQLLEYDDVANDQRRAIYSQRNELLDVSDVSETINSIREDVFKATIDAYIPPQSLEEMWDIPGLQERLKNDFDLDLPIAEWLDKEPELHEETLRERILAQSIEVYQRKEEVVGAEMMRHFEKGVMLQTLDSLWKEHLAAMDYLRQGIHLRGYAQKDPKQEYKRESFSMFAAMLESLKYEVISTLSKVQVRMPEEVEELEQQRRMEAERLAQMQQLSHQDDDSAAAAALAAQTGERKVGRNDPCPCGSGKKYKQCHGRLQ

For the compound `O=C(Cn1cc(I)cn1)N1CCCC1`, the Percent Effect in assay [1] was 0.0934%; in [2], -1.33%; in [3], -2.19%; in assay [4], 10.5%; with Trypanosoma cruzi, 2.55%; in [5], -2.64%. Besides, the Percent Effect in [6] is 7.02%; in the assay filed under Homo sapiens, 20.5%; in assay [7], 5.29%; in [8], 5.13%; in assay [9] it was -2.75%.
As to `CC1CN(C(=O)NCCCn2cncn2)CCO1` (centres undefined), the Percent Effect in assay [1] was -2.77%; in assay [2] it was 7.89%; in assay [3] it was 1.46%; in assay [4], 3.56%; in the assay on Trypanosoma cruzi, -2.82%; in assay [5], 5.75%. For the same compound, the Percent Effect in assay [6] is 2.84%; in the assay listed under Homo sapiens it was -1.05%; in assay [7], 5.39%; in [8] it was 7.32%; in [9] it was -1.67%.
Take `CC(C)(CNC(=O)CCOc1cccc(F)c1)C(N)=O`: the Percent Effect is -1.29% in assay [1]; 7.89% in assay [2]; 1.89% in [3]; 3.39% in assay [4]; -7.14% in the assay with Trypanosoma cruzi; 3.06% in assay [5]. The Percent Effect in assay [6] is 10.5%; in the assay listed under Homo sapiens, 12%; in assay [7], 5.39%; in assay [8] it was 12.2%; in assay [9] it was -1.57%.
On to `Cn1cnnc1C1CCN(C(=O)CCCOc2ccccc2F)CC1`, for which the Percent Effect was -5.06% in assay [1]; 10.4% in assay [2]; -2% in assay [3]; 4.13% in assay [4]; -7.87% in the assay with Trypanosoma cruzi; 4.98% in assay [5]. The Percent Effect in assay [6] was 2.53%; in the assay listed under Homo sapiens, 14.2%; in assay [7], 3.88%; in assay [8], 7.32%; in assay [9], -2.08%.
On to `COc1cccc(CC(=O)N2CCc3ncnc(NC(C)C)c3CC2)c1`, for which the Percent Effect is -5.16% in assay [1]; -18.9% in [2]; 0.899% in assay [3]; -4.76% in assay [4]; -3.42% in the assay on Trypanosoma cruzi; -0.319% in [5]. In addition, the Percent Effect in [6] came out at 7.38%; in the assay filed under Homo sapiens, 12.2%; in assay [7], 3.24%; in assay [8], 7.69%; in assay [9] it was 0.23%.
On to `CC(=O)NCCC1CCCCN1S(=O)(=O)c1cccc(C#N)c1` (centres undefined), for which the Percent Effect in assay [1] is -7.77%; in [2], 8.22%; in [3], 1.2%; in assay [4], 3.78%; with Trypanosoma cruzi, 1.98%; in assay [5], -2%. The Percent Effect in [6] is 13.6%; in the assay listed under Homo sapiens, 4.41%; in assay [7] it was 2.08%; in [8], 8.64%; in assay [9], 0.784%.
`CC(NCc1cccnc1)c1ccc(OCC(=O)NC2CC2)cc1` (centres undefined): the Percent Effect in assay [1] was -4.57%; in assay [2] it was 1.27%; in [3], 10.2%; in assay [4], 0.488%; in the assay with Trypanosoma cruzi, -2.15%; in assay [5], -0.215%. In addition, the Percent Effect in [6] is 12.2%; in the assay filed under Homo sapiens, -0.549%; in assay [7], -2.08%; in [8] it was -2.53%; in [9], 4.29%.
On to `CC(=O)c1cn(CCC(=O)NCCC(=O)O)c2ccccc12`, for which the Percent Effect in assay [1] was 0.0873%; in assay [2], 9.33%; in [3] it was 1.48%; in assay [4] it was 3.5%; with Trypanosoma cruzi it was -3.14%; in assay [5] it was -6.16%. Also, the Percent Effect in [6] was 15.5%; in the assay filed under Homo sapiens, 0.418%; in [7], 9.52%; in assay [8], 17.9%; in assay [9], -3.67%.
For `CC(Cn1ccnc1)NC(=O)C1(c2ccc(F)cc2)CC1` (centres undefined), the Percent Effect in assay [1] is -2.91%; in assay [2] it was 17.7%; in [3], -3.38%; in assay [4] it was -4.39%; in the assay with Trypanosoma cruzi, 2.93%; in assay [5], -3.42%. The Percent Effect in assay [6] is 4.83%; in the assay filed under Homo sapiens, -2.07%; in assay [7], 1.48%; in [8] it was 16.5%; in assay [9], -3.1%.
